The values that follow come from PubChem BioAssay AID1376 (SRMLSC, 2008).

Structures are written as SMILES. Out of some 220,000 compounds screened, about 530 (0.24%) were called active. The sample holds actives, similar compounds and a random draw of the others, so the mix is not that of the screen. Rule as the data show it: active = inhibition above about 13%; inconclusive = no clear call, values can overlap the other calls; inactive = below that. Results with a measured potency or affinity are listed apart.

Chain of Bifunctional protein GlmU (Mycobacterium tuberculosis (strain ATCC 25618 / H37Rv)) (P9WMN3 whole entry, looked up): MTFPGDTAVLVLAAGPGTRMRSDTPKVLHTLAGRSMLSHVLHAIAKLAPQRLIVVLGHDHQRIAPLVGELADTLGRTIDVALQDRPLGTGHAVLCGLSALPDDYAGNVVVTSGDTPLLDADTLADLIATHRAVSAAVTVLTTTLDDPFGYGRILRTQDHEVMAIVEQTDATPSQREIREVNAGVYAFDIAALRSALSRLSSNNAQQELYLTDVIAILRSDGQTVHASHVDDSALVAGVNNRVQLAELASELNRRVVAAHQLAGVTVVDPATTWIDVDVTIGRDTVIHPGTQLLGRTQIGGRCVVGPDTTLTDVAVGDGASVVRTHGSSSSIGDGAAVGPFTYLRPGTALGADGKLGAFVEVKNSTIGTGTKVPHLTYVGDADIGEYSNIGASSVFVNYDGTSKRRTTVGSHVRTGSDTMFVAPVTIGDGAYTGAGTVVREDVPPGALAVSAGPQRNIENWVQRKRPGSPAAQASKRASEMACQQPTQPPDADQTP

This test addresses Bifunctional protein GlmU (Mycobacterium tuberculosis (strain ATCC 25618 / H37Rv)) (UniProt P9WMN3). The experiment in a line: inhibition of mycobacterial GlmU enzyme – biochemical, glucosamine-1-phosphate acetyltransferase (AID 1376).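 Also: 0% = complete reaction with vehicle and 100% = reaction without substrate.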 The conditions noted are these: M. tuberculosis GlmU acetyltransferase enzyme assay; active compounds read high;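 tested at 30 µM in the primary screen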.
For the compound `CCOc1cc(/C=N/N=C2/NC(=O)C(CC(=O)O)S2)ccc1OCc1ccc(Cl)cc1` (stereo unspecified), the inhibition is 0.64% (inactive). Under `COc1ccc(NC(=O)CCS(=O)(=O)c2ccc3c(c2)CCCN3C(C)=O)cc1Cl` stands -0.45% (inactive); under `CC(C)C(=O)N1CCN(c2ccc(NC(=O)c3cccs3)cc2)CC1`, -0.11% (inactive); under `O=C(O)c1ccccc1C(=O)Nc1cccc([N+](=O)[O-])c1`, 17.2% (active). Under `O=C(Cn1ccc([N+](=O)[O-])n1)N1CCCCCC1` stands -1.9% (inactive). Regarding `O=C(O)c1cc(-c2ccc(/C=C3/SC(=S)N(Cc4ccccc4)C3=O)o2)ccc1Cl`, the inhibition was 17% (inactive). The same measure for `CN(C)Cc1c(O)ccc2c3c(c(=O)oc12)CCCCC3`: 0.45% (inactive); for `Clc1cccc(/C=N/Nc2ncnc3ccccc23)c1`: 14.7% (active); for `O=C(Nc1ccc(F)cc1)c1ccc2nsnc2c1`: -5.81% (inactive). The same measure for `COC(=O)c1c(NC(=O)c2nc3ccccc3s2)sc2c1CCN(C(C)=O)C2`: -1.93% (inactive); for `COc1nc(OC)nc(Oc2ccc(Cl)cc2[N+](=O)[O-])n1`: -2.5% (inactive). The same measure for `COC(=O)c1ccc(OCCOc2ccc(C(=O)OC)cc2)cc1`: -4.5% (inactive); for `COc1ccc(/C=N/n2c(-c3n[nH]c4c3CCC4)n[nH]c2=S)cc1OC`: 14.3% (active).

`O=S(=O)(O)c1cccc(N=Nc2c(O)ccc3ccccc23)c1`: the inhibition was 3.89% (inactive). Under `CC(C)CCNc1nnnc2c1sc1nc(N3CCOCC3)c3c(c12)CC(C)(C)SC3` stands 2.31% (inactive); under `O=C(NCc1ccccc1)c1ccc2c(=O)[nH]c3c(C(=O)NCC4CCCO4)sc(=S)n3c2c1` (stereo unspecified), 4.19% (inactive); under `CN(NC(=O)Nc1ccccc1)c1cnn(C)c(=O)c1Cl`, 4.46% (inactive). Under `Cn1cc(/C=N/NC(=O)c2ccc(C#N)cc2F)c2ccccc21` stands 1.51% (inactive); under `O=C(O)C(Cc1ccccc1)N1C(=O)/C(=C/c2cccs2)SC1=S` (stereo unspecified), 17.4% (active); under `NC(=O)c1c(NC(NC(=O)c2ccco2)C(=O)c2ccc(Cl)cc2)sc2c1CCCC2` (stereo unspecified), 2% (inactive). `COCCn1c(Cc2ccccc2)nnc1SCC(=O)Nc1ccccc1`: the inhibition was 2.41% (inactive).

As for `CCS(=O)(=O)N1Cc2ccccc2CC1C(=O)Nc1nc(C)cs1` (stereo unspecified), the inhibition is -3.38% (inactive).

Take `Cc1csc(OCc2ccc(C#N)cc2)n1`: the inhibition was 4.28% (inactive). Under `CCOc1ccccc1NC1=C(Cl)C(=O)N(c2ccc(OC)cc2)C1=O` stands -5.57% (inactive). The same measure for `COc1ccc(CCC(=O)Nc2cc(Cl)ccc2N2CCN(C)CC2)cc1`: -2.71% (inactive); for `O=C(NNC(=S)NC(=O)c1cccnc1)c1ccc(F)cc1`: 13.5% (active); for `O=C(NCc1ccco1)c1cccc(-c2nnc(-c3ccccc3)o2)c1`: -0.42% (inactive). The same measure for `CC(=C\c1ccccc1)/C=C1/SC(=S)N(C(C(=O)O)C(C)C)C1=O` (stereo unspecified): 5.39% (inactive); for `CCn1c(C)cc(/C=C2/SC(=S)NC2=O)c1C`: 1.44% (inactive).

Consider `O=C(O)c1ccccc1C(=O)Nc1ccc(Oc2ccccc2)cc1`, for which the inhibition was 0.7% (inactive). The same measure for `CCOC(=O)C1=C(N)OC2=C(C(=O)CCC2)C12C(=O)N(C)c1ccccc12` (stereo unspecified): 2.06% (inactive); for `CCCSc1nc2c(c(=O)[nH]c(=O)n2C)n1CC(O)COc1ccccc1` (stereo unspecified): 14.1% (active). Under `O=C(Nc1cccc(-c2csc(Nc3ccc(Cl)cc3)n2)c1)c1cccc(C(F)(F)F)c1` stands 0.14% (inactive); under `N=C1/C(=C/c2cccn2CCOc2ccccc2)C(=O)N=C2SC=C(c3ccccc3)N12`, 2.69% (inactive). Take `O=C(OCC(=O)c1ccc[nH]1)c1ccc(S(=O)(=O)N2CCCCCC2)cc1`: the inhibition is -6.95% (inactive). Consider `O=C(O)Cn1nc(-c2ccccc2)oc1=O`, for which the inhibition is 12.9% (active).

In the case of `COc1cccc2sc(NNC(=O)C3COc4ccccc4O3)nc12` (stereo unspecified), the inhibition was 6.49% (inactive). Under `CS(=O)(=O)N(CC(=O)Nc1c(F)cccc1F)c1cccc([N+](=O)[O-])c1` stands 1.32% (inactive). The same measure for `O=C1CC(N2CCN(Cc3ccc(Cl)cc3)CC2)C(=O)N1CCc1ccccc1` (stereo unspecified): -4.79% (inactive). Under `O=C(CN1C(=O)NC2(CCCC2)C1=O)Nc1cccc(-c2nnc3n2CCCCC3)c1` stands -0.57% (inactive); under `COc1ccccc1NC(=O)CCC(=O)N(Cc1ccc(OC)c(OC)c1)c1nccs1`, -2.21% (inactive); under `O=C(CNCC1CCCO1)N1CCCc2ccccc21` (stereo unspecified), 1.14% (inactive).

As for `COc1ccc(NC(=O)Nc2ccccn2)cc1OC`, the inhibition is 5.35% (inactive). Under `COC(=O)Cc1c(C)c2ccc(OCc3nn[nH]n3)c(C)c2oc1=O` stands 0.72% (inactive); under `COc1cc(CNCc2c[nH]c3ccccc23)cc(OC)c1`, 0.77% (inactive); under `O=C(O)c1cc(N=Nc2c(O)ccc3ccccc23)cc(C(=O)O)c1`, 25.6% (active). Under `COc1cc2c(cc1OC)C(SC)=NC1(CCCC1)C2` stands 2.45% (inactive); under `O=C(O)Cn1cc(/C=c2/sc3nc4ccccc4n3c2=O)c2ccccc21`, -3.15% (inactive). Consider `CCCNC(=O)c1cc(-c2ccc(OC)cc2)n(CCCOC)c1C`, for which the inhibition is 4.42% (inactive). As for `O=C(c1ccc(O)cc1)c1ccc(C(=O)O)c(C(=O)O)c1`, the inhibition is 12.8% (active). The same measure for `CCc1nnc2n1N=C(c1ccc([N+](=O)[O-])cc1)CS2`: -0.05% (inactive); for `COc1cc(/C=C2\SC(c3ccc(C)cc3)=NC2=O)ccc1O`: 7.11% (inactive); for `COc1ccc(/C=N/N(Cc2ccccc2)c2ccccc2)cc1O`: 6.68% (inactive).

Regarding `COc1cc(C=C2C(=O)c3ccccc3C2=O)ccc1O`, the inhibition is 10.6% (inactive). Under `CC1=C(C/C(C)=C/c2ccccc2)/C(=C/CO)[C@H](O)[C@](C)(O)C12CC2` stands 13.9% (active); under `O=C(NNS(=O)(=O)c1ccc(Cl)cc1)c1sccc1-n1cccc1`, -3.47% (inactive). `CCN1CCN(C(=O)NCc2ccccc2)CC1`: the inhibition was -0.69% (inactive). Under `COC(=O)C1=C2c3[nH]c4ccccc4c3CCN2C(=O)CC1` stands -2.64% (inactive). For `CCN(c1ccc(NS(=O)(=O)c2cc(Cl)ccc2Cl)cc1)C(C)C`, the inhibition is -7.63% (inactive). Under `CC(=O)N(C)N1c2ccccc2CCc2ccccc21` stands -8.48% (inactive); under `CCN(CC)c1ccc(N=Nc2ncn[nH]2)cc1`, -1.86% (inactive); under `COC(=O)C1C(c2ccccc2)C=CC(c2ccccc2)C1C(=O)O` (stereo unspecified), 2.66% (inactive).

Take `O=C1CN=C(c2ccc(Br)cc2)c2oc3ccccc3c2N1`: the inhibition was 14.2% (active).

On to `COc1cccc(N=Nc2c(=O)[nH]n3c(=O)cc(C)[nH]c23)c1`, for which the inhibition was 13% (active). The same measure for `Cc1cccc(Sc2c([N+](=O)[O-])ncn2C)c1`: 4.72% (inactive); for `CS(=O)(=O)C1=NSC2=NC(=O)/C(=C\c3ccc(-c4ccccc4)o3)C(=N)N21`: -0.37% (inactive); for `Cc1ccccc1NC(=O)C(C)n1c2ccccc2c2nc(=O)cc(C)n21` (stereo unspecified): -3.29% (inactive).

As for `Cc1cc(C=C2C(=O)c3ccccc3C2=O)c(C)n1-c1cccc(C(=O)O)c1`, the inhibition was 7.28% (inactive). The same measure for `CCS(=O)(=O)c1ccc(O)c(NC(=O)/C=C/c2ccc(Cl)cc2)c1`: 0.22% (inactive); for `O=C1N=c2ccccc2=C1c1sc(NS(=O)(=O)Cc2ccccc2)nc1O`: 5.63% (inactive); for `C/C=C(\C)C(=O)Nc1cccc(C2=NOC3(C2)C[C@H](C(N)=O)N(C(=O)C(c2ccccc2)c2ccccc2)C3)c1` (stereo partly specified): 4.35% (inactive). Take `O=C1NC(=O)N(c2ccccc2)C(=O)/C1=C/c1ccoc1`: the inhibition is -0.64% (inactive). The same measure for `O=C(CC1C(=O)N(c2ccccc2)C(=O)N1Cc1ccco1)Nc1ccccc1` (stereo unspecified): 0.18% (inactive).

As to `COc1ccc(-c2c3c(=O)n(C)c(=O)n(C)c3cn2-c2ccccc2)cc1`, the inhibition is -0.39% (inactive).

On to `O=C(/C=C/c1ccco1)Nc1ccccc1C(=O)Nc1cccc(C(=O)O)c1`, for which the inhibition was 3.1% (inactive). The same measure for `CNC(=S)N/N=C/c1ccc(-c2cccc(C(=O)O)c2)o1`: 6.34% (inactive); for `CCc1nnc(NC(=O)C2CCCN(S(=O)(=O)c3ccc(OC)cc3)C2)s1` (stereo unspecified): -3.09% (inactive); for `O=C(COC(=O)c1cccs1)NCC1CCCCC1`: -4.05% (inactive). The same measure for `O=C(NCCO)Nc1ccc2nc(-c3ccco3)c(-c3ccco3)nc2c1`: 19.4% (active); for `O=C(O)C1CCCCC1C(=O)Nc1ccc(F)cc1F` (stereo unspecified): 5.94% (inactive); for `CN(C)CC(C)(C)CN=Cc1c(O)[nH]c2ccccc12`: -4.17% (inactive).

As to `Cc1cccc(N=Nc2cnc(N)s2)c1`, the inhibition was 4.97% (inactive). Under `CC(=O)c1cccc(NC(=O)C2CCCN(S(=O)(=O)c3cccc4cccnc34)C2)c1` (stereo unspecified) stands 13.1% (active). As to `COc1cc(C(=S)N2CCCC2)cc(Cl)c1OCC(=O)Nc1ccc(C)cc1C`, the inhibition was -4.86% (inactive). The same measure for `CC(CCc1ccccc1)NC(=O)C1CCCN(c2nnc(-n3cccc3)s2)C1` (stereo unspecified): 7.96% (inactive). The same measure for `Cc1csc(SCC(=O)N(C)CC(=O)Nc2ccc(F)cc2)n1`: -5.2% (inactive); for `Cc1sc2nc(CN3CCC(C)CC3)nc(Cl)c2c1C`: -6.88% (inactive). Under `Cc1ccc2c(C(=O)CN3CCOCC3)c(C)[nH]c2c1` stands 2.67% (inactive). With `Cc1ccc2c(C(=O)CN3CCN(c4ccccc4)CC3)c(C)[nH]c2c1`, the inhibition was 14.3% (active). In the case of `Cn1c(=O)[nH]c(=O)c2c1nc(SCCO)n2CC(O)COc1ccccc1` (stereo unspecified), the inhibition is 0.72% (inactive). The same measure for `Cc1nnsc1C(=O)Nc1ccc(Cl)cc1`: 5.53% (inactive); for `CCOC(=O)c1[nH]c2cc(OC)c(OC)cc2c1NC(=O)c1ccc2c(c1)OCO2`: 17.8% (active). Under `CC1CCc2ccc(F)cc2N1S(=O)(=O)c1cccs1` (stereo unspecified) stands 3.23% (inactive). The same measure for `CCCc1ccc(C(=O)NC(=O)c2ccccc2O)cc1`: 2.73% (inactive); for `CCc1ccc(NS(=O)(=O)c2ccc3[nH]cc(C(=O)N(C)Cc4ccco4)c(=O)c3c2)cc1`: 1.75% (inactive); for `Cc1sc2nc(SCc3nnc(-c4cccs4)o3)n(C3CCCC3)c(=O)c2c1C`: -5.93% (inactive).

As a reminder, the inhibition is the drop in the measured response relative to a control, in per cent.
